From PubChem BioAssay AID1159580 (chemical genetic matrix, 2015)
Values joined by “and” are separate entries in the source; they are usually repeats but may differ in a detail not shown here. Identical values can stand only once. Out of some 5,500 compounds screened, about 2,000 (36%) were called active. Inconclusive results (about 18%) are left out. Rule as the data show it: active = normalized growth mostly below about 0.91 (no sharp cut-off); inconclusive = no clear call, values can overlap the other calls; inactive = mostly above about 0.92. Some of the results follow.

Test: chemical genetic growth profiling, strain panel (AID 1159580);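 also: tested at 20 µM; growth read once vehicle control cultures reached saturation at 30 °C; 1 = growth at the plate median or of vehicle wells; lower values mean less growth of the strain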
Conditions: S. cerevisiae deletion strains, growth OD

Measured: normalized growth

Cn1cnc2c1c(=O)[nH]c(=O)n2C
inactive: locus YAL013W, strain DEP1, stronger effect = lower value 1.01 | locus YAL021C, strain ccr4, stronger effect = lower value 0.952 | locus YAL026C, strain drs2, stronger effect = lower value 0.989 | locus YAL030W, strain snc1, stronger effect = lower value 0.985 | locus YAL040C, strain CLN3, stronger effect = lower value 0.992 | locus YBL061C, strain skt5, stronger effect = lower value 0.985 | locus YBR009C, strain hhf1, stronger effect = lower value 0.997 | locus YBR021W, strain FUR4, stronger effect = lower value 0.991 | locus YBR023C, strain chs3, stronger effect = lower value 1 | locus YBR171W, strain sec66, stronger effect = lower value 0.99 | locus YBR229C, strain ROT2, stronger effect = lower value 1.01 | locus YBR231C, strain swc5, stronger effect = lower value 0.985 | locus YBR279W, strain paf1, stronger effect = lower value 0.997 | locus YCL011C, strain gbp2, stronger effect = lower value 0.978 | locus YCL016C, strain dcc1, stronger effect = lower value 0.993 | locus YCL029C, strain bik1, stronger effect = lower value 1.03 | locus YCL061C, strain MRC1 (second series), stronger effect = lower value 1.01 | locus YCL061C, strain MRC1, stronger effect = lower value 0.984 | locus YCL069W, strain vba3, stronger effect = lower value 0.983 | locus YCR088W, strain abp1, stronger effect = lower value 0.991 | locus YDL005C, strain med2, stronger effect = lower value 0.989 | locus YDL035C, strain GPR1, stronger effect = lower value 1.01 | locus YDL040C, strain nat1, stronger effect = lower value 0.992 | locus YDL074C, strain BRE1, stronger effect = lower value 1.02 | locus YDL101C, strain DUN1, stronger effect = lower value 1.02 | locus YDL134C, strain PPH21, stronger effect = lower value 1.01 | locus YDL185W, strain tfp1, stronger effect = lower value 1.01 | locus YDL192W, strain arf1, stronger effect = lower value 1.01 | locus YDR001C, strain nth1, stronger effect = lower value 0.984 | locus YDR069C, strain doa4, stronger effect = lower value 0.959 | locus YDR101C, strain arx1, stronger effect = lower value 1.01 | locus YDR137W, strain rgp1, stronger effect = lower value 1.03 | locus YDR150W, strain NUM1, stronger effect = lower value 1.01 | locus YDR159W, strain sac3, stronger effect = lower value 0.973 | locus YDR162C, strain NBP2, stronger effect = lower value 1.01 | locus YDR195W, strain ref2 0.944 | locus YDR297W, strain sur2, stronger effect = lower value 0.991 | locus YDR318W, strain mcm21, stronger effect = lower value 1.03 | locus YDR334W, strain swr1, stronger effect = lower value 0.98 | locus YDR335W, strain msn5, stronger effect = lower value 0.976 | locus YDR363W, strain ESC2, stronger effect = lower value 0.998 | locus YDR388W, stronger effect = lower value 1.01 | locus YDR392W, strain spt3, stronger effect = lower value 0.993 | locus YDR502C, strain sam2, stronger effect = lower value 1 | locus YEL003W, strain gim4, stronger effect = lower value 0.988 | locus YEL037C, strain rad23, stronger effect = lower value 0.993 | locus YEL061C, strain CIN8 (second series), stronger effect = lower value 0.974 | locus YEL061C, strain CIN8, stronger effect = lower value 1.01 | locus YER002W, strain NOP16, stronger effect = lower value 1.04 | locus YER015W, strain faa2, stronger effect = lower value 0.981 | locus YER016W, strain bim1, stronger effect = lower value 0.991 | locus YER110C, stronger effect = lower value 1.01 | locus YER111C, strain swi4, stronger effect = lower value 0.985 | locus YER155C, strain BEM2 (second series), stronger effect = lower value 1 | locus YER155C, strain BEM2, stronger effect = lower value 1.01 | locus YER167W, strain BCK2, stronger effect = lower value 1.01 | locus YFR010W, strain ubp6, stronger effect = lower value 0.971 | locus YGL078C, strain dbp3, stronger effect = lower value 1.01 | locus YGL086W, strain mad1, stronger effect = lower value 1 | locus YGL167C, strain pmr1, stronger effect = lower value 0.976 | locus YGL173C, strain kem1, stronger effect = lower value 0.988 | locus YGL227W, strain vid30, stronger effect = lower value 0.994 | locus YGL240W, strain doc1, stronger effect = lower value 0.966 | locus YGL248W, strain PDE1, stronger effect = lower value 1.01 | locus YGL253W, strain hxk2, stronger effect = lower value 0.99 | locus YGR078C, strain PAC10, stronger effect = lower value 1.01 | locus YGR135W, strain pre9, stronger effect = lower value 1.02 | locus YGR229C, strain SMI1, stronger effect = lower value 1.02 and 1.05 | locus YGR252W, strain gcn5, stronger effect = lower value 1.01 | locus YHR013C, strain ard1, stronger effect = lower value 0.961 | locus YHR027C, strain rpn1, stronger effect = lower value 0.972 | locus YHR030C, strain SLT2, stronger effect = lower value 1.01 and 0.97 | locus YHR079C, strain IRE1 (second series), stronger effect = lower value 1.02 | locus YHR079C, strain IRE1, stronger effect = lower value 0.996 | locus YHR094C, strain hxt1, stronger effect = lower value 1.01 | locus YHR129C, strain ARP1, stronger effect = lower value 1.01 | locus YHR142W, strain chs7, stronger effect = lower value 0.999 | locus YHR200W, strain rpn10, stronger effect = lower value 1 | locus YIL066C, strain RNR3, stronger effect = lower value 1.02 | locus YIL073C, strain SPO22, stronger effect = lower value 1.05 | locus YIL125W, strain kgd1, stronger effect = lower value 1.01 | locus YIR030C, strain dcg1, stronger effect = lower value 1.01 | locus YJL092W, strain hpr5, stronger effect = lower value 0.989 | locus YJL095W, strain BCK1 (second series), stronger effect = lower value 0.996 | locus YJL095W, strain BCK1, stronger effect = lower value 1.03 and 0.985 | locus YJL115W, strain asf1, stronger effect = lower value 0.976 | locus YJL129C, strain trk1, stronger effect = lower value 0.963 | locus YJL134W, strain LCB3, stronger effect = lower value 1.01 | locus YJL154C, strain vps35, stronger effect = lower value 0.995 | locus YJL164C, strain tpk1, stronger effect = lower value 0.978 | locus YJL166W, strain qcr8, stronger effect = lower value 0.992 | locus YJL168C, strain set2, stronger effect = lower value 1.01 | locus YJL187C, strain SWE1 (second series), stronger effect = lower value 1.03 | locus YJL187C, strain SWE1, stronger effect = lower value 0.983 | locus YJR043C, strain POL32, stronger effect = lower value 1.01 | locus YJR066W, strain TOR1, stronger effect = lower value 0.963
